# Measurements: PubChem BioAssay AID624171 (National Center for Advancing Translational Sciences (NCATS), 2012)
# The whole screen tested about 410,000 compounds, of which about 1,200 (0.29%) were called active. Entries that show only a call come without a potency. Not shown: some 2% with an inconclusive outcome. The full list was thinned out, with actives kept by preference. Unmarked numbers belong to inactive results. The call rests on the fitted dose curve; in most records, active means well fitted activation curve with a large enough effect; inconclusive means small, poorly fitted or top-dose-only effect; inactive means flat fitted curve, though single readings scatter.
# Assay: qHTS of Nrf2 Activators; further: nearly all actives have a fitted effect of over 65% in size
# Conditions: AREc32 ARE-luciferase reporter (MCF7-derived line), luminescence, 24 h; series mostly up to 46.1 µM
# Outline: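 Reporter line AREc32 (ARE-Fluc), seeded overnight in OPTI-MEM with 5% FBS; compound pin-transferred, 24 hr at 37 deg C, 5% CO2; luminescent read-out.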
# Potency means the concentration at half of the fitted maximal effect.
Structure (SMILES),Potency,activation
CCC(CC)c1nnc(NC(=O)/C=C/c2ccco2)s1,2.51 µM (active),
O=C(Nc1nnc(C2CC2)s1)c1cc(Cl)sc1Cl,20 µM (active),
Fc1ccc(C(Nc2ccc(Cl)c(C(F)(F)F)c2)c2nnc(-c3ccccc3)o2)cc1 (centres undefined),inactive,
CC(OC(=O)CN1C(=O)COc2ccccc21)C(=O)NCc1ccc(F)cc1 (centres undefined),inactive,
Fc1ccc(CSc2nnc(-c3cc4c(s3)-c3ccccc3CC4)o2)cc1,inactive,
Cc1ccccc1CS(=O)(=O)CC1Nc2ccc(C(=O)NCc3ccc(Cl)cc3)cc2NC1=O (centres undefined),inactive,
O=C(Nc1cccc2ccccc12)c1onc2c1CCCC2,12.6 µM (active),
Cc1cc(C(=O)N/N=C\C(Br)=C\c2ccccc2)c(C)o1,20 µM (active),
Cc1ccc(Cn2c(CCCNC(=O)C3CCCCC3)nc3ccccc32)cc1,inactive,
CCOc1cc(-c2nnc(SCC(=O)NC3CCCCC3)nc2-c2ccc(OC)c(OCC)c2)ccc1OC,inactive,
Cc1ccc(NC(=O)Cn2nnc3sc4c(c3c2=O)CCC(C)C4)cc1 (centres undefined),inactive,
C#CCSc1nnc(-c2sc3ccccc3c2Cl)o1,4.47 µM (active),
O=C(NCc1ccc2c(c1)CCN2C(=O)c1ccccc1)Nc1cc(F)ccc1F,inactive,
Cc1cccc2c(=O)cc(CSc3ccccc3NC(=O)C(C)C)[nH]c12,inactive,
Cn1nc(-c2ccccc2)c(-c2ccccc2)c(C(=O)Nc2ccc(S(N)(=O)=O)cc2)c1=O,inactive,
CC1CCC2(CC1)N=C(c1ccccc1)C(=O)N2CC(=O)Nc1ccc(F)c(Cl)c1 (centres undefined),inactive,
COc1ccc(-n2c(C)nc3c(cnn3-c3ccc(F)cc3)c2=O)cc1,inactive,
O=c1[nH]nc(SCCS(=O)(=O)c2ccc(F)cc2)n1-c1ccccc1C(F)(F)F,11.2 µM (active),
CC(=O)N1CCN(S(=O)(=O)c2c(F)cc(F)c(Cl)c2F)CC1,11.2 µM (active),
O=C(OCC#CCSc1nnc(-c2ccncc2)o1)c1sc2ccccc2c1Cl,inactive,
CCCCN(CCCNC(=O)c1cc(Nc2ccccc2OC)nc2ccccc12)c1ccccc1,inactive,
S=c1[nH]nc(-c2cc(-c3ccsc3)n[nH]2)n1-c1ccccc1,8.91 µM (active),
Cc1c2cnn(-c3ccccc3)c(=O)c2c(C)n1C(C)C(=O)Nc1ccc(Br)cc1F (centres undefined),inactive,
S=c1[nH]nc(CSCc2ccc(Cl)cc2Cl)n1-c1ccccc1,inactive,
CCOc1ccc(-n2c(SCC(=O)NCc3ccccc3)nc3n[nH]c(C)c3c2=N)cc1,inactive,
O=C(COC(=O)/C=C/c1nc2ccccc2s1)Nc1ccccc1Oc1ccccc1,inactive,

Structure (SMILES),Potency,activation
Fc1cccc(-n2ncc3c2ncn2nc(-c4ccccc4Cl)nc32)c1,inactive,
O=C(c1c(F)cccc1Cl)N1CCN(S(=O)(=O)c2ccc3c(c2)OCCCO3)CC1,inactive,
CCc1ccccc1OCC(=O)Nc1nnc(C2CC2)s1,inactive,
COc1ccc2c(Cl)c(-c3nnco3)sc2c1,inactive,
O=C1/C(=C/c2cccs2)CCC1C1CCCC1 (centres undefined),inactive,
CCOc1cccc(/C=C/c2ccc3ccccc3n2)c1OC(C)=O,inactive,
O=C(CSc1c2c(nc3ccc(Cl)cc13)CCCC2)NCc1ccco1,11.2 µM (active),
COc1ccc(Oc2c(Cl)cnn(-c3ccccc3)c2=O)cc1,12.6 µM (active),
O=C1/C(=C\c2ccc(O)cc2)CCC1CNc1ccc(Cl)cc1 (centres undefined),11.2 µM (active),
CCSc1nnc(-c2cc3c(s2)-c2ccccc2CC3)o1,12.6 µM (active),
N#Cc1ccc(C2N=C(c3ccccc3)NO2)cc1 (centres undefined),inactive,
CC(C)c1ccc(C2CC(=O)N3CN(C4CCCCC4)CSC3=C2C#N)cc1 (centres undefined),inactive,
Cc1ccc2cccc(NC(=O)c3cccc4ccccc34)c2n1,inactive,
C/C=C/C(=O)Nc1nnc(C(C)C)s1,inactive,
CC(C)c1cc(NCc2ccccn2)n2c(nc3ccccc32)c1C#N,inactive,
CCc1ccc2oc(-c3ccc(C)c(NC(=O)/C=C/c4ccco4)c3)nc2c1,inactive,
CCN(CC)c1ccc(NC(=O)CN2C(=O)c3cccnc3Oc3ccc(Cl)cc32)c(C)c1,inactive,
CC(=O)c1cccc(NC(=O)CSc2nc3c(c(=O)[nH]2)CCC3)c1,inactive,
N#CC(=C1CCCC1)c1nc(-c2ccc(Cl)cc2)cs1,inactive,
COc1ccc(-n2c(=O)c3ccccc3n(Cc3ccccc3Cl)c2=O)cc1,inactive,
CCc1ccc(N2C(=O)CN(S(=O)(=O)CC)CC2(C)C(=O)NC2CCCCC2)cc1 (centres undefined),inactive,
O=S(=O)(c1ccc2nc(NCc3ccccc3Cl)ccc2c1)N1CCCCC1,inactive,
O=C(Nc1nc2c(s1)CCCC2)c1ccccc1F,inactive,
Cc1nc2ccc(S(=O)(=O)NC(C(=O)NCc3ccccc3Cl)C(C)C)cc2s1 (centres undefined),inactive,
CCCOC(=O)c1c(NC(=O)c2cc3nc(-c4ccc(OC)cc4)cc(C(F)(F)F)n3n2)sc2c1CCCC2,inactive,
COc1ccccc1-c1nnc(SCC(N)=O)o1,inactive,

Structure (SMILES),Potency,activation
CN(C)c1ccc(NC(=O)c2ccncc2)c2ccccc12,inactive,
CCc1ccccc1NC(=O)c1ccc(F)c(S(=O)(=O)NC2CCCCCC2)c1,inactive,
O=[N+]([O-])c1ccc2oc(-c3cccc(O)c3)nc2c1,6.31 µM (active),
C=CCSc1nsc(NC(=O)Nc2cccc(C(C)=O)c2)n1,,-0.163% [at 9.22 µM]
CCOc1ccc(CCNC(=O)c2csc3c2CCCCC3)cc1,inactive,
O=S(=O)(c1cccs1)N1CCc2ccccc2C1,inactive,
Cc1n[nH]c(=O)n1-c1ccc(Oc2ccccc2)cc1,inactive,
CCS(=O)(=O)N1CCN(C(=O)c2cccs2)CC1,inactive,
O=C(CN1C(=O)COc2ccc(Cl)cc21)Nc1ccc(N2CCOCC2)cc1,inactive,
CCOC(=O)c1cccc(NC(=O)c2cc(CN3CCCC3)on2)c1,inactive,
S=c1[nH]nc(-c2ccco2)n1/N=C/c1ccccc1,10 µM (active),
CC(=O)c1cccc(NC(=O)c2nc(-c3ccccc3)n(-c3cccc(C)c3)n2)c1,inactive,
Cc1c(Cl)cccc1NC(=O)c1noc2c1CCCC2,inactive,
CCOc1cc(NC(=O)CCl)c(OCC)cc1NC(C)=O,14.1 µM (active),
Cc1ccccc1OCC(=O)Nc1c(C(=O)Nc2ccccc2F)oc2ccccc12,inactive,
CCc1cc(C(=O)Nc2nnc(C3CC3)s2)sc1C,inactive,
O=[N+]([O-])c1cccc(C=NN=Cc2ccccc2O)c1,10 µM (active),
COc1ccc(-c2nc3scc(CCNS(=O)(=O)c4cc(F)ccc4OC)n3n2)cc1OC,inactive,
O=C(c1cnc(Cl)c(Cl)c1)N1CCN(S(=O)(=O)c2ccc(F)cc2)CC1,inactive,
CCCCC1S/C(=N/N=C/c2cccs2)NC1=O (centres undefined),,2.71% [at 9.22 µM]
COc1cc(Cl)c(NC(=O)CC(C)S(=O)(=O)c2cc3c(cc2C)NC(=O)CO3)c(OC)c1 (centres undefined),inactive,
O=C1OC(OC(=O)c2ccccc2Br)C(N2CCOCC2)=C1Cl (centres undefined),inactive,
c1ccc(CSc2nnc(-c3ccco3)c(-c3ccco3)n2)cc1,12.6 µM (active),
O=C(Nc1ccccc1F)c1ccccc1-c1ccc(C(F)(F)F)cc1,inactive,
Nc1c(C(=O)c2cccs2)sc2nsc(SCCN3CCCCC3)c12,10 µM (active),
CCn1nc(NC(=O)c2ccco2)c2cc3ccc(C)cc3nc21,inactive,

Structure (SMILES),Potency,activation
COc1cccc(C(=O)NCC(=O)OCc2cc(=O)n3ccsc3n2)c1,inactive,
CC(C)C(=O)Nc1nc2c(s1)CC(C(C)(C)C)CC2 (centres undefined),inactive,
CCOCCCNC(=O)c1c(NC(=O)Cc2coc3ccc(C)cc23)sc2c1CCC2,inactive,
CC(Nc1ccc(-c2nc(-c3ccco3)no2)cc1[N+](=O)[O-])c1ccccc1 (centres undefined),inactive,
CCOc1ccc2nc(N3CCCC(C(=O)Nc4cc(C)ccc4C)C3)sc2c1 (centres undefined),inactive,
O=C(CN1C(=O)COc2ccc(S(=O)(=O)N3CCOCC3)cc21)N1CCN(c2cccc(Cl)c2)CC1,inactive,
COc1cccc(C(c2c(O)cc(C)n(Cc3ccco3)c2=O)N2CCN(c3ccccc3)CC2)c1 (centres undefined),inactive,
CN(C(=O)c1ccc2c(c1)N(Cc1cccc(Cl)c1)C(=O)c1ccccc1S2=O)C1CCCCC1 (centres undefined),inactive,
CCN(CC)CCNc1ncnc2c1cnn2-c1cc(Cl)ccc1C,inactive,
Cc1cc(NC(C)C)n2c(nc3ccccc32)c1C#N,inactive,
Cc1ccnc(NC(=O)c2ccco2)n1,12.6 µM (active),
Cc1ccccc1NC(=O)c1cnn(-c2ccccc2)c1NC(=O)c1ccco1,inactive,
Cc1ccc(Cc2nc3ccccc3nc2SCC(=O)Nc2cccc(C(F)(F)F)c2)cc1,inactive,
O=C1/C(=C/c2cccs2)CCc2ccccc21,11.2 µM (active),
COc1ccc(C(=O)Nc2onc3c2CCCC3)cc1,inactive,
O=C(Nc1ccc(OC(F)(F)F)cc1)C1CCCN(S(=O)(=O)c2ccc(Br)s2)C1 (centres undefined),inactive,
O=C(Nc1ccc(Cl)cc1)c1csc([C@@H]2O[C@H](CO)[C@H](O)[C@H](O)[C@H]2O)n1,inactive,
COc1ccc(Cl)cc1NC(=O)CSc1nc(=O)[nH]c2c1CCCC2,inactive,
CCC(CC)c1nnc(NC(=O)C2=COCCO2)s1,inactive,
Cc1ccc(NC(=O)c2oc3ccccc3c2C)c([N+](=O)[O-])c1,inactive,
Cc1cc(NS(=O)(=O)c2ccc(NC(=O)c3ccccc3C)cc2)nc(C)n1,inactive,
COc1cccc(C(=O)NCc2ccc3c(c2)CCN3C(=O)c2ccncc2)c1,inactive,
Cc1ccccc1CNC(=O)CCCn1nc(C)c2sc3ccccc3c2c1=O,inactive,
Cc1cccc(S(=O)(=O)c2cn(Cc3ccccc3)c3cc(N4CCOCC4)c(F)cc3c2=O)c1,inactive,
Cc1cc(NCc2ccco2)n2c(nc3ccccc32)c1C#N,5.01 µM (active),
Cc1csc2nc(COc3ccc(NC(=O)COc4ccccc4)cc3)cc(=O)n12,inactive,
